Screens: PubChem BioAssay, National Center for Advancing Translational Sciences (NCATS)
In the library only some 1.3% were active in any assay of this set; here they are far more common.
PTHR1 ag – qHTS for PTHR1 Agonists: Primary Screen | Parathyroid hormone/parathyroid hormone-related peptide receptor (Homo sapiens), Q03431 | HEK293 GP2 PTHR1 cells, GloSensor cAMP luminescence, 1 h | Potency, µM (top dose mostly 115 µM), inactives show top-dose activation, hits mostly activators | 410,000 compounds, 0.075% hits; note: potency is the fitted concentration of half-maximal effect; nearly all actives have a fitted effect of over 55% in size
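HEK-293-derived GP2 cells expressing PTHR1 and a GloSensor cAMP reporter, 3,000/well, plated overnight, given luciferin plus IBMX (each 0.5 mM as added) for 1 h at 37 °C, then compound for 1 h at 37 °C. Luminescence was read after 15 min at room temperature.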
Giardia killer – Small Molecules that selectively kill Giardia lamblia: qHTS | activity change, % at 7.66 µM, hits read low | AID 540267, 2011 | Giardia lamblia trophozoite viability | 340,000 compounds, 0.15% hits; in the data active = activity change below about -80%; inconclusive = between about -30% and that limit;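 note: parasites exposed to compound for two days anaerobically before the ATP read; % is set by controls: 0 for no effect and ±100 for the full control effect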
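Giardia trophozoites, 100 cells per well, were exposed to compounds for 48 hrs at 37 deg C under anaerobic conditions; viability was then read as ATP content by bioluminescence after 15-30 min at room temperature.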
ERG-DNA inh – qHTS for Small Molecule Inhibitors of the ERG Ets/DNA interaction; fluorescence polarization, His-ERG Ets domain / labelled DNA; Potency, µM (titrated, usually from 76.9 µM), for the others: at the top dose FP activity, negative = inhibition, hits mostly inhibitors; AID 624246, 2012; Transcriptional regulator ERG (Homo sapiens), P11308; 370,000 compounds, 0.028% hits; active = well fitted inhibition curve with a large enough effect in the polarisation, with a control signal flat; inconclusive = small, poorly fitted or top-dose-only effect, or effect the other way, or a change in a side signal; inactive = no such curve, though single readings can be large or run the other way; the % refers to the polarisation;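 note: polarization taken with two DNA probes labelled with fluorescein and Texas red; potency is the fitted concentration of half-maximal effect; % of control where 0% means no effect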
Target sequence (P11308 whole entry, looked up, the tested form may be a part): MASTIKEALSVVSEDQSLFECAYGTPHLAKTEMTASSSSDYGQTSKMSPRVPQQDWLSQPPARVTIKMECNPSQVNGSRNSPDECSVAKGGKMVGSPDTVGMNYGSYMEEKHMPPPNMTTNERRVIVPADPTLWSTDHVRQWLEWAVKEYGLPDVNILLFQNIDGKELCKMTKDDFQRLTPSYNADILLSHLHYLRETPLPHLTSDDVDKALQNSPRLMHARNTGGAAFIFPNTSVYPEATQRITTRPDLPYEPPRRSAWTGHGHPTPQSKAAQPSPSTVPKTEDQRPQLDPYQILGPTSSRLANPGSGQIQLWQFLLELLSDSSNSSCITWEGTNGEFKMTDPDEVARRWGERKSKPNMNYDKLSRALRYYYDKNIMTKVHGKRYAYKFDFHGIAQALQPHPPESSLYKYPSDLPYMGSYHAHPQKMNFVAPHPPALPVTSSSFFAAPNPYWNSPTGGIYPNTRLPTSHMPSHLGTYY
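His-tagged ERG Ets domain (1 uM in the protein solution; 300mM KCl, 50mM Tris-HCl, 1mM EDTA, 1mM DTT, pH 7.5) received compound, then a probe mix of 5 nM fluorescein-DNA and 100nM Texas-615-DNA. Fluorescence polarization was read for both dyes.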
miR-21 act – qHTS Assay for Modulators of miRNAs and/orActivators of miR-21. Potency, µM (highest dose often 38.3 µM), for inactives: top-dose activity change, positive = activation, hits mostly activators. HeLa miR-21 FLuc reporter, luciferase, 48 h. AID 2288, 2010. 340,000 tested, under 10 active;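 note: % of control where 0% means no effect; miR-21 action dims this reporter so a rising signal means less miR-21 action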
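HeLa cells endogenously expressing miR-21, stably carrying CMV-driven firefly luciferase with a downstream miR-21 binding site, 2000 cells/well. Titrations up to approximately 40 uM, 48 hours; luciferase luminescence read.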
PINK1 modulator – A Quantitative High throughput Screen to Identify Chemical Modulators of PINK1 Expression; PINK1 immunofluorescence, high-content cytometry, 24 h; 410,000 compounds, 0.2% hits; Potency, µM (highest dose often 76.6 µM), without a hit: top-dose activation (PINK1 increase), usual class: activators; active = well fitted activation curve with a large enough effect; inconclusive = small, poorly fitted or top-dose-only effect; cell line not stated here; note: potency is the fitted concentration of half-maximal effect; % of control where 0% means no effect; nearly all actives have a fitted effect of over 65% in size
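Readout is PINK1 immunofluorescence, quantified alongside mitochondrial, cell and nuclear markers by laser-scanning microplate cytometry. Cells from a stable line were exposed to compound titrations (5 concentrations) for 24 hours, with CCCP controls.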
ALOX12 inh – Primary qHTS assay for inhibitors of human arachidonate 12S-lipoxygenase (ALOX12): Round 2; Polyunsaturated fatty acid lipoxygenase ALOX12 (Homo sapiens), P18054; purified 12hLO, xylenol orange hydroperoxide absorbance; Potency, µM (top dose mostly 108 µM), inactives show at the highest dose activity change, negative = inhibition, hits mostly inhibitors; 580,000 compounds, 1.1% hits; note: potency is the fitted concentration of half-maximal effect; % is set by controls: 0 for no effect and ±100 for the full control effect
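Purified human 12hLO at 150 nM in 25 mM Hepes, 0.01% Triton X-100, pH 7.0, preincubated 15 min at room temperature with compound. Reaction started with 40 uM arachidonic acid, 30 min at room temperature. Hydroperoxide measured by Fe-xylenol orange, 573/405 nm absorbance ratio.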
* marks the source's active call; other numbers are inactive results; [ ] = dose if it differs, or a comment. Unless noted, calls come from the whole dose curve; as a rule, active = well fitted curve in the direction sought with a large enough effect; inconclusive = small, poorly fitted or top-dose-only effect, or another doubt; inactive = no such curve, though single readings can be large; an effect the other way counts as inactive or inconclusive.

For Cc1nc2ccccc2n1/N=C/c1ccc([N+](=O)[O-])s1 the results were PTHR1 ag -8%, Giardia killer inconclusive, ERG-DNA inh 0%, miR-21 act 16%, PINK1 modulator inconclusive and ALOX12 inh 4%.
Screening CCOC(=O)c1cc(NC(=O)c2ccccc2)c(=O)n2c1oc1ccc(Cl)cc12 returned PTHR1 ag inactive, ERG-DNA inh 5%, miR-21 act -6%, PINK1 modulator 1% and ALOX12 inh 4%.
For O=C(NCCN1C(=O)C2C3C=CC(C3)C2C1=O)Nc1ccccc1O (stereo not given) the results were PTHR1 ag -23%, Giardia killer -16, ERG-DNA inh -6%, miR-21 act -19%, PINK1 modulator 2% and ALOX12 inh 36%[57.4 µM].
`O=C(Nc1ccccn1)c1cc(-c2ccco2)nc2ccccc12` gave ALOX12 inh 40µM*.
For COc1ccc(/C=C2\SC(=S)N(CCCCCC(=O)Nc3cc(C)on3)C2=O)cc1OC the results were PTHR1 ag -13%, Giardia killer 1, ERG-DNA inh 4%, miR-21 act 6%, PINK1 modulator 14µM* and ALOX12 inh -7%.
`O=C(NC(=S)Nc1nc(-c2ccccc2)cs1)c1cccnc1` gave PTHR1 ag -16%, Giardia killer -5, ERG-DNA inh 9%, miR-21 act -5%, PINK1 modulator 1% and ALOX12 inh 35µM*.
`CS(=O)(=O)Nc1cccc(-c2nccc(-n3ccnc3)n2)c1` gave PINK1 modulator -1% and ALOX12 inh 22µM*.
CCn1c(-c2cccnc2)nc2cc(NC(=O)COC)cc(C(=O)N3CCc4ccccc4C3)c21 was read as PINK1 modulator 0% and ALOX12 inh -6%.
Cc1ccc(CNC(=S)Nc2ccc3c(c2)c(=O)n(C)n3Cc2cccc(C(F)(F)F)c2)cc1 was read as PTHR1 ag inactive, PINK1 modulator 1% and ALOX12 inh 18µM*.
For Cc1cc(/C=N/NC(N)=S)c(C)n1-c1ccc(Cl)cc1 the results were PTHR1 ag -16%, Giardia killer 10, ERG-DNA inh 10%, miR-21 act 17%, PINK1 modulator 1% and ALOX12 inh inconclusive.
`O=C(CCN1CCC(c2ccccc2)C1)c1ccc2ccccc2c1` (stereo not given) gave ALOX12 inh 16µM*.
`CCC(C)CCN1C(N(C)C)=NC[C@@H]1C` (stereo not given in full) gave PTHR1 ag inactive, Giardia killer -7, ERG-DNA inh 5%, PINK1 modulator 0% and ALOX12 inh 1%.
Screening O=c1c2ccccc2oc2nc(-c3ccco3)n(CCc3ccccc3)c(=O)c12 returned miR-21 act 0%.
For NCC(c1ccccc1)c1c[nH]c2ccccc12 (stereo not given) the results were PTHR1 ag -23%, Giardia killer 4, ERG-DNA inh -7%, miR-21 act -6%, PINK1 modulator 0% and ALOX12 inh 15%.
COc1ccc(C(C(=O)NC2CCCC2)N(C(=O)c2snc(-c3ccc(F)cc3)c2N)c2ccccc2)cc1 (stereo not given) was read as PTHR1 ag -11%[57.5 µM], Giardia killer 5, ERG-DNA inh 1%, miR-21 act 0%, PINK1 modulator 13µM* and ALOX12 inh 0%.
`O=C1NC(=NC2CCCCC2)C2(CCN(Cc3ccc(F)cc3)C2)N1c1cc(F)cc(F)c1` (stereo not given) gave ALOX12 inh 5%[6.33 µM].
NCCC(=O)O was read as ALOX12 inh 4%.
